Experiments:
[1] = biological target: T1, Ephrin type-A receptor 3 (Homo sapiens) (UniProt P29320); settings: at 10 µM
T1 sequence (whole entry): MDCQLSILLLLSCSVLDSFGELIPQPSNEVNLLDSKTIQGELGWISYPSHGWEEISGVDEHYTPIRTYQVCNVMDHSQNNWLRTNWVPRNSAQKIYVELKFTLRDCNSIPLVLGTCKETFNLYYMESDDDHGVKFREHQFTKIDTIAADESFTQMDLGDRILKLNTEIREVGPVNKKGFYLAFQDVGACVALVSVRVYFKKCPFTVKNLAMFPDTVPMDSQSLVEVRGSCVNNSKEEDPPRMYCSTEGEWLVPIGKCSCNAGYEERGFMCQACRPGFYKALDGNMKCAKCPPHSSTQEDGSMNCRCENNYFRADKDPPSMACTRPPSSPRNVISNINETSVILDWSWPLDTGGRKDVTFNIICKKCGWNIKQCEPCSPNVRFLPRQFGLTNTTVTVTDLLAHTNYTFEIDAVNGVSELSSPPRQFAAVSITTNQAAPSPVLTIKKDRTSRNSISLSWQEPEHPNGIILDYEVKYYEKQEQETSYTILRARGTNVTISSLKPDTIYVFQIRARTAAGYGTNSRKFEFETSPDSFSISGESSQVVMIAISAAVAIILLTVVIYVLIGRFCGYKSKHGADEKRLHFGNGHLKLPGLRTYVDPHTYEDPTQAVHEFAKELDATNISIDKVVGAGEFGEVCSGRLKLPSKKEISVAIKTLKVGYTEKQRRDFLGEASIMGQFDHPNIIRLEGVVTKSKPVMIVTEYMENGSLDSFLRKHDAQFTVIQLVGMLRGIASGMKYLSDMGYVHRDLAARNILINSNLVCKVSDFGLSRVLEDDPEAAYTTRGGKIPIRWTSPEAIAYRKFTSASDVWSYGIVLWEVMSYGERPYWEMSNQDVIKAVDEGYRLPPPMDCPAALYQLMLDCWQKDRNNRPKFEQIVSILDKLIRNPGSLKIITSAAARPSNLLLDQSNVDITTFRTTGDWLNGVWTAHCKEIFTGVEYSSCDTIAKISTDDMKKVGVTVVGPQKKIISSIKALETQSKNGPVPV

[2] = biological target: Ephrin type-A receptor 4 (Homo sapiens) (UniProt P54764); settings: at 1 µM
Sequence of Ephrin type-A receptor 4 (Homo sapiens) (P54764 whole entry): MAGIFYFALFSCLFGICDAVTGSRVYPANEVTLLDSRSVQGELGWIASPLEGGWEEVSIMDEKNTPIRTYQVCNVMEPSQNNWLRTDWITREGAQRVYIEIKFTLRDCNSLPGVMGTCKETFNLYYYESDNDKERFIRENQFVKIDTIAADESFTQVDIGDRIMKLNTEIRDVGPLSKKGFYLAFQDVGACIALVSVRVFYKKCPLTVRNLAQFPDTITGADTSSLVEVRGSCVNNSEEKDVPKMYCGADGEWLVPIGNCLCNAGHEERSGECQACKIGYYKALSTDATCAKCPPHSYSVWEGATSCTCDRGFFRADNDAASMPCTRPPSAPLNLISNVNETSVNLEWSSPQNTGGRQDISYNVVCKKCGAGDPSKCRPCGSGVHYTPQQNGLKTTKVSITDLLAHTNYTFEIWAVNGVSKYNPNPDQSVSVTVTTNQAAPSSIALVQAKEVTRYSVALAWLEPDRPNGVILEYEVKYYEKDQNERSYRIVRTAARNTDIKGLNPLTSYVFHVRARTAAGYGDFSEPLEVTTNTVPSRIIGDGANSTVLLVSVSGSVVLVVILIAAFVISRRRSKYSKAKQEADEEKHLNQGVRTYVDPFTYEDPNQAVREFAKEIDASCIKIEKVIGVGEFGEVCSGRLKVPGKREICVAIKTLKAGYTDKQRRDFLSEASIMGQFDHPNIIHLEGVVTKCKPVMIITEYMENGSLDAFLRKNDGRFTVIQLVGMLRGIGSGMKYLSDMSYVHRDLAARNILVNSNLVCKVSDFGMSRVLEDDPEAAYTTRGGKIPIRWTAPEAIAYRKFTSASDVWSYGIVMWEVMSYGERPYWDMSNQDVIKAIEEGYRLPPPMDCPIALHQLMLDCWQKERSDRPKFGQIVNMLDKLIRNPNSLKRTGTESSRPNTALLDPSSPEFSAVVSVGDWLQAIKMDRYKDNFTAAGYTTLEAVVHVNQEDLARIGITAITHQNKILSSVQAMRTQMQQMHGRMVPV

[3] = biological target: Ephrin type-A receptor 4 (Homo sapiens) (UniProt P54764); settings: at 10 µM
[4] = biological target: Ephrin type-A receptor 7 (Homo sapiens) (UniProt Q15375); settings: at 10 µM
Sequence of Ephrin type-A receptor 7 (Homo sapiens) (Q15375 28-998 limits assumed): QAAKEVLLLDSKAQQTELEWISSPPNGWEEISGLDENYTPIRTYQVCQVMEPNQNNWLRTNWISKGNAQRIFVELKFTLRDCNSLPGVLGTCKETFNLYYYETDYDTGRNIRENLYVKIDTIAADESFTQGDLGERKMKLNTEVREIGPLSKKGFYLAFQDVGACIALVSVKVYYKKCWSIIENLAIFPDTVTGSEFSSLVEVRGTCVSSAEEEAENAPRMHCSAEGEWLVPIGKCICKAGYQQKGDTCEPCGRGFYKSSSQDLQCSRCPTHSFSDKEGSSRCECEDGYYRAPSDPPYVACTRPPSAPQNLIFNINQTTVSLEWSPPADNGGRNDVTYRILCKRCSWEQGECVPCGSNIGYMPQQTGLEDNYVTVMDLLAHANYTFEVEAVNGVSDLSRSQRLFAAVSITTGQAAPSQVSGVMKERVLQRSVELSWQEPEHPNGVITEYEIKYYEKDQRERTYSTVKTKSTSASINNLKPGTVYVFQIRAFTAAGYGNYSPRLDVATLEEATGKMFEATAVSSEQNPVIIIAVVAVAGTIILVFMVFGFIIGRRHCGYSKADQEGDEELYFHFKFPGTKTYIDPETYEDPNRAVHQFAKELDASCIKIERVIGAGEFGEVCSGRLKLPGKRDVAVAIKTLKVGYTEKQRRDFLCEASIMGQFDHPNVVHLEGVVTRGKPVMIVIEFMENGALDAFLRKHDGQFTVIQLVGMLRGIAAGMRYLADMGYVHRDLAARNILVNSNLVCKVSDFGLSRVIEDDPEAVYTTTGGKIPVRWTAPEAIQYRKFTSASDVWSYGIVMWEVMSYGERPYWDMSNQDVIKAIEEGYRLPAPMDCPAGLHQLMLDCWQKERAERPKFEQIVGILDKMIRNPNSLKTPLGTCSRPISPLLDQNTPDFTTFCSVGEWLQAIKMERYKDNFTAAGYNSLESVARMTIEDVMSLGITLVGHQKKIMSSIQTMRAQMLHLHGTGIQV

[5] = biological target: T2, Ephrin type-A receptor 8 (Homo sapiens) (UniProt P29322); settings: at 1 µM
T2 sequence (whole entry): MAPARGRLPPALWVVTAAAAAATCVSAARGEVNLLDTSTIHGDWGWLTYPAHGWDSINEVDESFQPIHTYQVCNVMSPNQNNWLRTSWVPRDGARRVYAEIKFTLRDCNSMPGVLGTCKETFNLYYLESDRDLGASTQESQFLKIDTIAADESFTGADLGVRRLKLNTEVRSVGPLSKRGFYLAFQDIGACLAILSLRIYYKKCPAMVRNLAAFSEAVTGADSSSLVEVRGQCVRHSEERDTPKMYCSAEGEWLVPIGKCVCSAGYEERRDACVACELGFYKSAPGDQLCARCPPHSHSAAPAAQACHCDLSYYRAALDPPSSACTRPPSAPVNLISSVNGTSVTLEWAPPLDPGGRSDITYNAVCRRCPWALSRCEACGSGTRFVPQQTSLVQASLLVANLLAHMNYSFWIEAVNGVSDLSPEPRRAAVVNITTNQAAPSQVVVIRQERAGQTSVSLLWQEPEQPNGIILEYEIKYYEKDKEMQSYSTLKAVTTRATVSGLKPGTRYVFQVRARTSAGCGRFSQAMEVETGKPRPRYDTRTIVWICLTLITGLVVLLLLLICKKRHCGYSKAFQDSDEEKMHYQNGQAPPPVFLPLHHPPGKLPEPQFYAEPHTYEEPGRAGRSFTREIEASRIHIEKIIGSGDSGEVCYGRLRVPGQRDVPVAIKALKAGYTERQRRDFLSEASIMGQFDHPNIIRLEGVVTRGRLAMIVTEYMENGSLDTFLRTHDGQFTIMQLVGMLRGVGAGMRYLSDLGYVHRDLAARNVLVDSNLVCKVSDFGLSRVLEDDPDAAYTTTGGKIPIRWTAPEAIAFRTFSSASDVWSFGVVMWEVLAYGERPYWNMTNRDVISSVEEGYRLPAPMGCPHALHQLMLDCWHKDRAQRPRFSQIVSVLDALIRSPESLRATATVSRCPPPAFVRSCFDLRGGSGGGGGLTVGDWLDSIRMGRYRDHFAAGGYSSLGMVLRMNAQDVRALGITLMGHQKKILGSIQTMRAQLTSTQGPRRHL

[6] = biological target: T2, Ephrin type-A receptor 8 (Homo sapiens); settings: at 10 µM
[7] = biological target: T3, Ephrin type-B receptor 1 (Homo sapiens) (UniProt P54762); settings: at 1 µM
T3 sequence (whole entry): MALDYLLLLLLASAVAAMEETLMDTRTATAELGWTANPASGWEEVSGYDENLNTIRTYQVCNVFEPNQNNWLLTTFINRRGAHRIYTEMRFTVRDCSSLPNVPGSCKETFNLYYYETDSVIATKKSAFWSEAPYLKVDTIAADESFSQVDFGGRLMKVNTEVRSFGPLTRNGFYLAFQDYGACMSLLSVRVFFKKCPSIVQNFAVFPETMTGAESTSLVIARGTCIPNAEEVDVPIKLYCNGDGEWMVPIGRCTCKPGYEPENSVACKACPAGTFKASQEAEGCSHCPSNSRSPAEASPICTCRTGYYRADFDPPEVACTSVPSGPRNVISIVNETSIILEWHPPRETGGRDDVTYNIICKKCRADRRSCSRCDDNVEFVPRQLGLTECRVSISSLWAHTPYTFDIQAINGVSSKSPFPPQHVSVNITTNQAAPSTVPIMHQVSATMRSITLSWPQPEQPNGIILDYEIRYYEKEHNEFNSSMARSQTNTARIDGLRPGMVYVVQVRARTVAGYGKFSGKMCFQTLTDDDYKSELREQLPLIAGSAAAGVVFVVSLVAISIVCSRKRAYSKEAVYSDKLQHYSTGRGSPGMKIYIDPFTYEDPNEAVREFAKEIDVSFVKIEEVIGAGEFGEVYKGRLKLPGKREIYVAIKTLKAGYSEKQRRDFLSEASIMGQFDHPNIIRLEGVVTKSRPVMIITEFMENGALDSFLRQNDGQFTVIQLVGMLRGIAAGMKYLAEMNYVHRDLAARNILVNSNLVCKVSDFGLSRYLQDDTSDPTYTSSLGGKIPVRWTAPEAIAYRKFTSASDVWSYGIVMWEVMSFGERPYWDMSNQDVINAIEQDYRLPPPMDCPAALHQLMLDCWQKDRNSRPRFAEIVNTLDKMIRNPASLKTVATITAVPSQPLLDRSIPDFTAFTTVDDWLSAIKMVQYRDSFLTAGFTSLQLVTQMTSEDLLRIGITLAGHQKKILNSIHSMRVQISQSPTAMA

[8] = biological target: T3, Ephrin type-B receptor 1 (Homo sapiens); settings: at 10 µM
[9] = biological target: T4, Ephrin type-B receptor 2 (Homo sapiens) (UniProt P29323); settings: at 1 µM
T4 sequence (whole entry): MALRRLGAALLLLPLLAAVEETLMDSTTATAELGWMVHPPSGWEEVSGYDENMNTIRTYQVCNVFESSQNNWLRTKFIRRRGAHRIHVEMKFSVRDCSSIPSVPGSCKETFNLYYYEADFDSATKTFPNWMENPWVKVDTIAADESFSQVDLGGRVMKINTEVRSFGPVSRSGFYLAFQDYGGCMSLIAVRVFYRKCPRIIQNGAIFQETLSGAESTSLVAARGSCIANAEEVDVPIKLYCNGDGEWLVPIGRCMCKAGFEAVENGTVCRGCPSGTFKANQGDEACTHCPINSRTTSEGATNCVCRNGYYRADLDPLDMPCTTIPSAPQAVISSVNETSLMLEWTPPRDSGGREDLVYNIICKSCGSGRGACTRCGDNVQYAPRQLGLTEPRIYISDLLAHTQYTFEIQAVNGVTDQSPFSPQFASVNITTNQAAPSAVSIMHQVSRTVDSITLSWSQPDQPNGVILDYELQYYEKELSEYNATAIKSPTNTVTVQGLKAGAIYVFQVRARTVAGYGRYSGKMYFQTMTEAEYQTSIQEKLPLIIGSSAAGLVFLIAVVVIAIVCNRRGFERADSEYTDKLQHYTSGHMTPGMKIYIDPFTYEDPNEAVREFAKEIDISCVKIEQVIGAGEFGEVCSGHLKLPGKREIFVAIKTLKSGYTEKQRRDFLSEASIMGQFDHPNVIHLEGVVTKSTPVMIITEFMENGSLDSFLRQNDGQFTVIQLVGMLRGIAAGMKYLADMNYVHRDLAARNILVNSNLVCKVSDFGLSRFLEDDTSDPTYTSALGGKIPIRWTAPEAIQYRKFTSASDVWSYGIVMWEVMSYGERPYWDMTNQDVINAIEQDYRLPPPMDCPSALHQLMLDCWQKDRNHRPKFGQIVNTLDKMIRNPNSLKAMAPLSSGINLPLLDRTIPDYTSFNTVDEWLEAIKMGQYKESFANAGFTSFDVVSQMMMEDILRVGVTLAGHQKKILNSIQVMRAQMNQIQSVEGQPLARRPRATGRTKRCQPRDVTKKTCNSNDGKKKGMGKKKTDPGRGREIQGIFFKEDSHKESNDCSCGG

[10] = biological target: T5, Ephrin type-B receptor 3 (Homo sapiens) (UniProt P54753); settings: at 1 µM
T5 sequence (whole entry): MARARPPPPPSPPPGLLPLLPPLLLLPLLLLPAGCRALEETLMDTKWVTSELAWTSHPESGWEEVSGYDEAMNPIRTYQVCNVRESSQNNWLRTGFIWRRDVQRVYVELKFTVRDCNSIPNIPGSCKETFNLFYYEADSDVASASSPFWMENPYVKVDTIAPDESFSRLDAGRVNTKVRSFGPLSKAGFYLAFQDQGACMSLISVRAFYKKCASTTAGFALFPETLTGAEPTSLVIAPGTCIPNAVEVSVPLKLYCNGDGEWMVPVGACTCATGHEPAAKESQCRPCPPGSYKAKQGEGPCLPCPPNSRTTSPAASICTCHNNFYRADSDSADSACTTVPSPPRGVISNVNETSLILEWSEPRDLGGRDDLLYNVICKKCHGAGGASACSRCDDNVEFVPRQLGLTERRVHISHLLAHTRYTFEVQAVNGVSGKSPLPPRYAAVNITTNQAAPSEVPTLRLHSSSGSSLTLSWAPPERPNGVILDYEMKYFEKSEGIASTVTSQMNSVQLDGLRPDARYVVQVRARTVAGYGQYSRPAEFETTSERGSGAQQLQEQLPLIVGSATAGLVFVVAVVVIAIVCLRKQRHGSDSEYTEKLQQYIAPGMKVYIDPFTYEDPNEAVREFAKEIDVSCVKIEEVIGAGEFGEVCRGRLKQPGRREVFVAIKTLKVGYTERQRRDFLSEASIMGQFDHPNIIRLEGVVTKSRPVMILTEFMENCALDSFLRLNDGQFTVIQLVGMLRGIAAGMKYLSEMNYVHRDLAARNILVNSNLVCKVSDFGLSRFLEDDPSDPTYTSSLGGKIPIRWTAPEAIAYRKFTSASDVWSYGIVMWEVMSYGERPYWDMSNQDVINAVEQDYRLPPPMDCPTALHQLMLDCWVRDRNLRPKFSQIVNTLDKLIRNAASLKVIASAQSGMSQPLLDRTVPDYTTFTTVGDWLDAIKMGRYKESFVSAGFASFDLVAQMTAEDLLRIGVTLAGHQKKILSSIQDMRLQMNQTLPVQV

[11] = biological target: T5, Ephrin type-B receptor 3 (Homo sapiens); settings: at 10 µM
[12] = biological target: Receptor tyrosine-protein kinase erbB-4 (Homo sapiens) (UniProt Q15303); settings: at 1 µM
Sequence of Receptor tyrosine-protein kinase erbB-4 (Homo sapiens) (Q15303 whole entry): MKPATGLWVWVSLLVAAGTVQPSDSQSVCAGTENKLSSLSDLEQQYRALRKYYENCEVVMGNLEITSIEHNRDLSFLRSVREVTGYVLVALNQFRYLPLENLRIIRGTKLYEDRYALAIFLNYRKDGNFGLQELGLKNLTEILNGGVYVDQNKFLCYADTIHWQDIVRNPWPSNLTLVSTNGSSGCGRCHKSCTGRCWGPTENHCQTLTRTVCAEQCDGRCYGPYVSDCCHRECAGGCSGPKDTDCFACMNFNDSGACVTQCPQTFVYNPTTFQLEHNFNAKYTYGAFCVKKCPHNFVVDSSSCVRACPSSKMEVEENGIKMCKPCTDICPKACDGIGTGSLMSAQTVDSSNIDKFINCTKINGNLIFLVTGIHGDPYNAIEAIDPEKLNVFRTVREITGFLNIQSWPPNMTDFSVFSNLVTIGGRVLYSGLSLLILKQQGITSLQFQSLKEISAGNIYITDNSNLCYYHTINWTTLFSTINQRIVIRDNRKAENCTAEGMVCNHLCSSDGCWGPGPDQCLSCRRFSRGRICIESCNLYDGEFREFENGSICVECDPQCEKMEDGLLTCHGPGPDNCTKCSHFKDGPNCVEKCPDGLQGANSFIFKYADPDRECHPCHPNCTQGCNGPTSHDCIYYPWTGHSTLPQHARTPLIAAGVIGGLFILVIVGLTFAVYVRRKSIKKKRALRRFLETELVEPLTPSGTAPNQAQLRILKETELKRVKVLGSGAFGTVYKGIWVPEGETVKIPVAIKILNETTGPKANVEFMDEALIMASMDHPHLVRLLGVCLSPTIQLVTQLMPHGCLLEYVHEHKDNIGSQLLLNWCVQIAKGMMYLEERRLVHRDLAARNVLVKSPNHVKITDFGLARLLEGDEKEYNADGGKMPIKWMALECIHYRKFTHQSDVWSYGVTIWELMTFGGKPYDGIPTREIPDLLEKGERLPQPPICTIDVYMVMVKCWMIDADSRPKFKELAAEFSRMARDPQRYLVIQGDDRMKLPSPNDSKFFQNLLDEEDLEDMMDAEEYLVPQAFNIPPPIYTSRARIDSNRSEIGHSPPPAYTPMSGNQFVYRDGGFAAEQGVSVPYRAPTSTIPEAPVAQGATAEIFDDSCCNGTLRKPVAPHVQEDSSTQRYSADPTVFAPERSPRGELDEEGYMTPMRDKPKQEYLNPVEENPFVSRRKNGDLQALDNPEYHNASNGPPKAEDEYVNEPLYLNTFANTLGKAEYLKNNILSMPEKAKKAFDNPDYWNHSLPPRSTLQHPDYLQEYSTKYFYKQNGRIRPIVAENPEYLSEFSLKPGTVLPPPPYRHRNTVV

[13] = biological target: Receptor tyrosine-protein kinase erbB-4 (Homo sapiens) (UniProt Q15303); settings: at 10 µM
[14] = biological target: Ephrin type-A receptor 5 (Homo sapiens) (UniProt P54756); settings: at 10 µM
Sequence of Ephrin type-A receptor 5 (Homo sapiens) (P54756 whole entry): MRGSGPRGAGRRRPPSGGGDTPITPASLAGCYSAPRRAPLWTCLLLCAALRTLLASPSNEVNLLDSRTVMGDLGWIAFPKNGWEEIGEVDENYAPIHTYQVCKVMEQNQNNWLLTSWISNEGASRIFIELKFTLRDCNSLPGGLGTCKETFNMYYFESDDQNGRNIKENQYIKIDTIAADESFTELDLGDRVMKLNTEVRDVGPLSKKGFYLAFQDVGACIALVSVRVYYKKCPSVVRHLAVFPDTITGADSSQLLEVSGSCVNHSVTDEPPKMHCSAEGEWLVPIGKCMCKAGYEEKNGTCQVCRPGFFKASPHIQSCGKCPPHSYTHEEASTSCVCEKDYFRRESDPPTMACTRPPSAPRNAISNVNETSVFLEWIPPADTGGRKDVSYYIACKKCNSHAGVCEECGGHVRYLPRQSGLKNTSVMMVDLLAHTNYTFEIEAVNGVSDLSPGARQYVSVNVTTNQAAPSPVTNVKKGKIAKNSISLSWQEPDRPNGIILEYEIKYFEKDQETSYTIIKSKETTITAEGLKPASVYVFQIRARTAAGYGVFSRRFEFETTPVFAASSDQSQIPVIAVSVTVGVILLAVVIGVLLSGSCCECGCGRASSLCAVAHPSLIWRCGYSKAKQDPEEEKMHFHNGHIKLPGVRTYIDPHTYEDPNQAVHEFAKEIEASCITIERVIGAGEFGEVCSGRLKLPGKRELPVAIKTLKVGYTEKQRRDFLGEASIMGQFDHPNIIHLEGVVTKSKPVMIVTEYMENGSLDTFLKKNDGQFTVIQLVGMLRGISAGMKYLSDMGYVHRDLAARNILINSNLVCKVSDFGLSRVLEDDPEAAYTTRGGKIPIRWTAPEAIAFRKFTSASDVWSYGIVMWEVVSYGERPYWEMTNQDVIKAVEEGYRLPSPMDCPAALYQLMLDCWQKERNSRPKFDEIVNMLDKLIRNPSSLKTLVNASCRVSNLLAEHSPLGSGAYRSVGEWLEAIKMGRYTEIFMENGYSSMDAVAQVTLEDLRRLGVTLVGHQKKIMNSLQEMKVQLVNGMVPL

[15] = biological target: T6, Ephrin type-B receptor 4 (Homo sapiens) (UniProt P54760); settings: at 1 µM
T6 sequence (whole entry): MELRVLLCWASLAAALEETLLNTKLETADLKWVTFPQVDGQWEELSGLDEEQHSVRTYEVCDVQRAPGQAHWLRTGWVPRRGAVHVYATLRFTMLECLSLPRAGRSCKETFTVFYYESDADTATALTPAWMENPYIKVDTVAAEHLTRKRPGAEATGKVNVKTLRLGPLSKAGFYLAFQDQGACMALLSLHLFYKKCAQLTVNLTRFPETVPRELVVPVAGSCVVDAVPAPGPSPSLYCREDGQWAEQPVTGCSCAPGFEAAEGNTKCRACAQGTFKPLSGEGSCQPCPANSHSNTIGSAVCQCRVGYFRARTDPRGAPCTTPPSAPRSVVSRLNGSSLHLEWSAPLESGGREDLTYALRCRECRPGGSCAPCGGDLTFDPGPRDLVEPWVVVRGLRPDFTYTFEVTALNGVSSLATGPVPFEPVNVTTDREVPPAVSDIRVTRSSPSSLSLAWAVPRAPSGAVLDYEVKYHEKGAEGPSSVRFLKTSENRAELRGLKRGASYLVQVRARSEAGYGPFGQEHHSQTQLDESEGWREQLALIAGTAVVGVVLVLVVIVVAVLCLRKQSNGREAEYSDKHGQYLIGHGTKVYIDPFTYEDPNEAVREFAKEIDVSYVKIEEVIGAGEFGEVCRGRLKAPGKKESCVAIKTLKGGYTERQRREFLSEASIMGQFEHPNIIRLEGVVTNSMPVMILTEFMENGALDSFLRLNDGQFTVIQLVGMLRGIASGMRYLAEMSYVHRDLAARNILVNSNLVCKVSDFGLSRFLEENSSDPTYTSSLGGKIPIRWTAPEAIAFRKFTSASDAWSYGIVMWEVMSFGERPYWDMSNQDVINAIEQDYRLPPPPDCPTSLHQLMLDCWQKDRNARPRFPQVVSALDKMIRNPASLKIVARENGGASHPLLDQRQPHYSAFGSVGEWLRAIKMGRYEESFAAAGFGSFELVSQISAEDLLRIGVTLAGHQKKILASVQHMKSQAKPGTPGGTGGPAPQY

[16] = biological target: T6, Ephrin type-B receptor 4 (Homo sapiens); settings: at 10 µM

SMILES: COc1ccc2c(c1)c(C1=C(c3c[nH]c4ccccc34)C(=O)NC1=O)cn2CCCN(C)C
- residual activity [1]: 60%
- residual activity [2]: 115%
- residual activity [3]: 73%
- residual activity [4]: 44%
- residual activity [5]: 100%
- residual activity [6]: 96%
- residual activity [7]: 80%
- residual activity [8]: 53%
- residual activity [9]: 109%
- residual activity [10]: 111% (inactive)
- residual activity [11]: 124%
- residual activity [12]: 75%
- residual activity [13]: 53%

SMILES: CSc1nc(-c2ccc(F)cc2)c(-c2ccnc(NC(C)c3ccccc3)c2)[nH]1 (configuration not stated)
- residual activity [1]: 97%
- residual activity [2]: 102%
- residual activity [3]: 91%
- residual activity [14]: 97%
- residual activity [4]: 95%
- residual activity [11]: 80%
- residual activity [15]: 99%
- residual activity [16]: 88%
- residual activity [13]: 85%

Source: ChEMBL document CHEMBL2218924, “A broad activity screen in support of a chemogenomic map for kinase signalling research and drug discovery” (Biochem J, 2013)
